Results: PubChem BioAssay AID1224921 (Broad Institute, 2016)
In all, about 1,400 compounds went through this assay and about 350 (25%) were called active. Inconclusive results (about 2%) are left out. No rule for the calls is given here. Only a sample is shown. Entries with a potency or affinity are not part of this list.

Assay: C. difficile growth inhibition, confirmation, 4-point retest (AID 1224921);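 also: plate controls were DMSO wells for no effect and levofloxacin 16 µg/mL wells for full effect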
Conditions: Clostridioides difficile clinical isolate growth, OD600, 24 h, hits give low values; at 30 µM unless noted

Max activity, inactive:
CCCNC(=O)Nc1ccc2c(c1)OC[C@@H](C)N(Cc1ccccc1)C[C@H](C)[C@H](OC)CN(C)C2=O 33.5%
CCS(=O)(=O)Nc1ccc2c(c1)C(=O)N(C)C[C@H](OC)[C@H](C)CN(CC1CCCC1)[C@H](C)CO2 -9.54% [at 1.95 µM]
C[C@@H]1CN([C@@H](C)CO)C(=O)Cc2cc(NC(=O)CCCN(C)C)ccc2O[C@H]1CN(C)Cc1ccc(Oc2ccccc2)cc1 12.2% [at 8 µM]
C[C@@H]1CN([C@@H](C)CO)C(=O)Cc2cc(NC(=O)Nc3ccc(C(F)(F)F)cc3)ccc2O[C@@H]1CN(C)Cc1ccccc1 36.8% [at 35 µM]
C[C@H](CO)N1C[C@H](C)[C@@H](CN(C)Cc2ccccc2)Oc2ccc(NC(=O)Nc3cccc4ccccc34)cc2CC1=O 21.6%
C[C@@H]1CN([C@H](C)CO)C(=O)Cc2cc(NC(=O)Nc3cccc4ccccc34)ccc2O[C@H]1CN(C)Cc1ccccc1 31.3% [at 8 µM]
CC(C)NC(=O)Nc1ccc2c(c1)CC(=O)N([C@@H](C)CO)C[C@@H](C)[C@@H](CN(C)Cc1ccc(-c3ccccc3)cc1)O2 42.2%
C[C@@H]1CN([C@@H](C)CO)C(=O)Cc2cc(NC(=O)Nc3cccc4ccccc34)ccc2O[C@H]1CN(C)Cc1ccccc1 34.5%
CCCN(C)C[C@H]1Oc2cc(C#CCC3CCCC3)ccc2S(=O)(=O)N([C@@H](C)CO)C[C@H]1C 28.1% [at 8 µM]
CCCN1C[C@H](C)[C@@H](OC)CN(C)C(=O)c2ccc(NC(=O)c3ccc(F)cc3)cc2OC[C@@H]1C -10.8% [at 1.95 µM]
CO[C@@H]1CN(C)C(=O)c2cc(NC(C)=O)ccc2OC[C@@H](C)N(Cc2nccs2)C[C@@H]1C 17.3%
O=C(C[C@@H]1C[C@H]2c3cc(NC(=O)NC4CCCC4)ccc3O[C@H]2[C@@H](CO)O1)NCc1ccccc1F -6.86% [at 1.95 µM]
CO[C@H]1CN(C)C(=O)c2ccc(NC(C)=O)cc2OC[C@H](C)N(C(=O)c2ccccc2F)C[C@@H]1C -11.1% [at 0.5 µM]
C[C@@H]1CN([C@H](C)CO)S(=O)(=O)c2ccc(/C=C/c3ccccc3)cc2O[C@@H]1CN(C)C(=O)Nc1cc(F)ccc1F 35.6%
CO[C@H]1CN(C)C(=O)c2cc(NC(=O)C3CCC3)ccc2OC[C@@H](C)N(Cc2ccc(F)cc2)C[C@@H]1C 29.4%
CCC(=O)N1C[C@@H](C)[C@H](OC)CN(C)C(=O)c2ccc(NC(=O)c3cc(C)on3)cc2OC[C@@H]1C -1.88% [at 1.95 µM]
C[C@@H](NC(=O)C[C@H]1C=C[C@@H](NC(=O)CN2CCOCC2)[C@H](CO)O1)c1ccccc1 -14.1% [at 8 µM]
CCC(=O)Nc1ccc2c(c1)C(=O)N(C)C[C@H](OC)[C@H](C)CN(C(=O)CN1CCOCC1)[C@@H](C)CO2 -5.93% [at 8 µM]
COc1cccc(NC(=O)N[C@H]2C=C[C@H](CC(=O)NCc3ccncn3)O[C@@H]2CO)c1 -9.51% [at 0.5 µM]
CCCC#Cc1ccc2c(c1)O[C@@H](CN(C)Cc1ccncc1)[C@@H](C)CN([C@H](C)CO)S2(=O)=O 33.3%
CO[C@H]1CN(C)C(=O)c2cc(NC(C)=O)ccc2OC[C@@H](C)N(CC2CCCCC2)C[C@H]1C -7.37% [at 1.95 µM]
O=C(N[C@H]1C=C[C@@H](CC(=O)N2CCc3ccccc3C2)O[C@H]1CO)C1CC1 -11.9% [at 1.95 µM]
Cc1ccc(-c2ccc3c(c2)O[C@H](CN(C)C(=O)NC(C)C)[C@H](C)CN([C@@H](C)CO)S3(=O)=O)cc1 20.5%
Cc1ccc(-c2ccc3c(c2)O[C@H](CN(C)Cc2ccncc2)[C@@H](C)CN([C@@H](C)CO)S3(=O)=O)cc1 32.6%
C/C=C/c1cnc2c(c1)C(=O)N([C@@H](C)CO)C[C@H](C)[C@H](CN(C)Cc1ccc(F)cc1)O2 9.72%
O=C(N[C@H]1C=C[C@@H](CC(=O)N2CCc3ccccc3C2)O[C@@H]1CO)C1CC1 -6.96%
CC(C)C#Cc1ccc2c(c1)O[C@@H](CN(C)Cc1cccnc1)[C@H](C)CN([C@H](C)CO)S2(=O)=O 36.4%
COc1ccc(-c2ccc([C@@H]3[C@H](C#N)N(C(=O)C4CCCC4)[C@H]3CO)cc2)cc1 -7.24% [at 1.95 µM]
C/C=C/c1cnc2c(c1)C(=O)N([C@H](C)CO)C[C@H](C)[C@H](CN(C)Cc1ccc(F)cc1)O2 14.8%
COc1cccc(-c2ccc3c(c2)O[C@H](CN(C)Cc2ccncc2)[C@@H](C)CN([C@@H](C)CO)S3(=O)=O)c1 21.8% [at 35 µM]
CO[C@H]1CN(C)C(=O)c2cc(NC(=O)c3cccc(F)c3)ccc2OC[C@@H](C)N(C(C)=O)C[C@H]1C 19% [at 8 µM]
CC(C)CC#Cc1ccc2c(c1)O[C@H](CN(C)Cc1cccnc1)[C@@H](C)CN([C@@H](C)CO)S2(=O)=O 39.7%
CO[C@H]1CN(C)C(=O)c2cc(NC(=O)Nc3cccc(F)c3)ccc2OC[C@@H](C)N(C)C[C@H]1C -11.4% [at 1.95 µM]
C[C@H](CO)N1C[C@H](C)[C@@H](CN(C)Cc2cccnc2)Oc2cc(C#CC3CCCCC3)ccc2S1(=O)=O 30.4%
O=C(C[C@H]1C[C@@H]2c3cc(NC(=O)Nc4ccc(F)cc4)ccc3O[C@@H]2[C@H](CO)O1)NC1CCCCC1 16%
CCCC(=O)Nc1ccc2c(c1)OC[C@@H](C)N(Cc1ccncc1)C[C@H](C)[C@H](OC)CN(C)C2=O 14.1%
O=C(C[C@@H]1C[C@H]2c3cc(NC(=O)Nc4ccc(C(F)(F)F)cc4)ccc3O[C@H]2[C@@H](CO)O1)NC1CCCCC1 -15.4% [at 1.95 µM]
CO[C@H]1CN(C)C(=O)c2cc(NC(=O)c3ccccc3)ccc2OC[C@H](C)N(C(=O)CN(C)C)C[C@H]1C -13% [at 1.95 µM]
CO[C@@H]1CN(C)C(=O)c2cc(NC(=O)c3cc(C)on3)ccc2OC[C@@H](C)N(C(C)=O)C[C@@H]1C -12.6% [at 1.95 µM]
O=C(C[C@H]1CC[C@H]2[C@@H](COC[C@@H](O)CN2Cc2cc(F)ccc2F)O1)NCc1ccc(Cl)cc1 12.5%
O=C(C[C@H]1CC[C@H]2[C@@H](COC[C@H](O)CN2Cc2cc(F)ccc2F)O1)NCc1ccc(F)cc1 -6.27%
C[C@H](CO)N1C[C@H](C)[C@H](CN(C)C)Oc2cc(-c3ccccc3F)ccc2S1(=O)=O -3.75% [at 1.95 µM]
COc1ccc(S(=O)(=O)Nc2cccc3c2O[C@@H](CN(C)S(=O)(=O)c2c(C)noc2C)[C@H](C)CN([C@H](C)CO)C3=O)cc1 14.4%
Cc1ccc(-c2ccc3c(c2)O[C@@H](CN(C)Cc2ccncc2)[C@@H](C)CN([C@@H](C)CO)S3(=O)=O)cc1 21.6%
CCC(=O)Nc1ccc2c(c1)OC[C@@H](C)N(CC1CCCCC1)C[C@H](C)[C@H](OC)CN(C)C2=O 11.5%
CC(C)[C@@H](C)NC(=O)N(C)C[C@@H]1OCc2ccccc2-c2ccccc2C(=O)N([C@@H](C)CO)C[C@H]1C 34.8%
CO[C@H]1CN(C)C(=O)c2ccc(NC(=O)C3CC3)cc2OC[C@@H](C)N(Cc2cncnc2)C[C@@H]1C -5.55%
COc1ccc(-c2ccc3n(c2=O)C[C@H]2[C@H](CO)[C@@H](C(=O)N4CCOCC4)[C@@H]3N2C)cc1 -4.95%
CC(C)CC#Cc1ccc2c(c1)O[C@H](CN(C)Cc1ccncc1)[C@H](C)CN([C@H](C)CO)S2(=O)=O 19.2% [at 8 µM]
C[C@H]1CN([C@@H](C)CO)C(=O)c2cc(C#CCN(C)C)cnc2O[C@@H]1CN(C)Cc1ccc(C(=O)O)cc1 -11.6% [at 1.95 µM]
O=C(Nc1ccc(Cl)c(Cl)c1)N[C@@H]1CC[C@@H](CCn2cc(C3CCCCC3)nn2)O[C@@H]1CO 30.5% [at 0.5 µM]
COc1ccccc1CNC(=O)C[C@H]1C[C@@H]2c3cc(NC(=O)NC4CCCC4)ccc3O[C@@H]2[C@@H](CO)O1 12.1%
C[C@@H]1CN([C@@H](C)CO)S(=O)(=O)c2ccc(C#Cc3cccc(F)c3)cc2O[C@@H]1CN(C)C 8.04%
COc1cccc(C#Cc2ccc3c(c2)O[C@H](CN(C)C)[C@H](C)CN([C@@H](C)CO)S3(=O)=O)c1 -8.62% [at 1.95 µM]
C[C@H](CO)N1C[C@H](C)[C@@H](CN(C)C)Oc2cc(C#Cc3ccc(F)cc3)ccc2S1(=O)=O 18.3%
COc1cccc(C#Cc2ccc3c(c2)O[C@H](CN(C)C)[C@@H](C)CN([C@H](C)CO)S3(=O)=O)c1 8.78%
C[C@H]1CN([C@@H](C)CO)S(=O)(=O)c2ccc(C#Cc3ccccc3F)cc2O[C@@H]1CN(C)C 20.5%
CC(C)NC(=O)N(C)C[C@H]1Oc2cc(C#Cc3cccc(F)c3)ccc2S(=O)(=O)N([C@@H](C)CO)C[C@@H]1C 30.3%
C[C@@H]1CN([C@H](C)CO)S(=O)(=O)c2ccc(C#Cc3ccc(F)cc3)cc2O[C@@H]1CN(C)S(C)(=O)=O -24% [at 1.95 µM]
COc1cccc(C#Cc2ccc3c(c2)O[C@@H](CN(C)C)[C@H](C)CN([C@@H](C)CO)S3(=O)=O)c1 41.9%
